Where a name gives a salt, the structure may show the parent alone. Values without a mark were called inactive.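 Rule for the calls: active = AUC significantly below DMSO controls by Student t-fit with adjusted P under 0.01; inactive = not significantly reduced.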
These compounds were tested on Haemophilus parainfluenzae (assay: growth AUC normalised to DMSO control (fraction of control); higher = less growth inhibition, active = hit call of the paper). Details: 20 µM.
Outline: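 Pathogens passaged twice anaerobically were inoculated at a starting OD578 of 0.01 into pre-reduced mGAM plates with drug at 20 μM and 1% DMSO, sealed with breathable membranes. Haemophilus parainfluenzae medium was supplemented with hemin and NAD. OD578 was read hourly for 24 h, with three biological replicates. Growth-curve AUC was computed by the trapezoidal rule up to the exponential-to-stationary transition and normalised to DMSO controls on the same plate.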

| SMILES | growth AUC normalised to DMSO control |
| --- | --- |
| C[C@H]1O[C@H](O[C@H]2[C@H](O)[C@@H](O)[C@@H](O[C@@H]([C@H](O)[C@@H](O)C=O)[C@H](O)CO)O[C@@H]2CO)[C@H](O)[C@@H](O)[C@@H]1N[C@H]1C=C(CO)[C@@H](O)[C@H](O)[C@H]1O [Acarbose] | 1.02 |
| CC(=O)Nc1ccc(O)cc1 [Acetaminophen] | 0.952 |
| CCN(CC)CC(=O)Nc1c(C)cccc1C [Lidocaine hydrochloride] | 1.02 |
| CCOC(=O)O[C@]1(C(=O)COC(=O)CC)CC[C@H]2[C@@H]3CCC4=CC(=O)C=C[C@]4(C)[C@H]3[C@@H](O)C[C@@]21C [Prednicarbate] | 1.16 |
| CC[C@H](C)C(=O)O[C@H]1C[C@@H](C)C=C2C=C[C@H](C)[C@H](CC[C@@H]3C[C@@H](O)CC(=O)O3)[C@H]21 [Lovastatin] | 0.984 |
| O=C(NCC(O)CO)c1c(I)c(C(=O)NCC(O)CO)c(I)c(N(CCO)C(=O)CO)c1I (centres undefined) [Ioversol] | 1.06 |
| NC(=O)c1cc[n+](CC2=C(C(=O)[O-])N3C(=O)[C@@H](NC(=O)[C@@H](c4ccccc4)S(=O)(=O)O)[C@H]3SC2)cc1 [Cefsulodin sodium salt] | 0.912 |
| Clc1ccc(C(Cn2ccnc2)OCc2csc3c(Cl)cccc23)c(Cl)c1 (centres undefined) [Sertaconazole nitrate] | 1.07 |
| CN1CCN(C2=Nc3ccccc3Oc3ccc(Cl)cc32)CC1 [Loxapine succinate] | 0.969 |
| CC/C(=C(\c1ccccc1)c1ccc(OCCN(C)C)cc1)c1ccccc1 [Tamoxifen citrate] | 0.997 |
| C=CC1=C(C(=O)O)N2C(=O)[C@@H](NC(=O)/C(=N\O)c3csc(N)n3)[C@H]2SC1 [Cefdinir] | 0.176 (active) |
| CC(C[N+](C)(C)C)OC(N)=O (centres undefined) [Bethanechol chloride] | 1 |
| C[C@H]1[C@H](NC(=O)/C(=N\OC(C)(C)C(=O)O)c2csc(N)n2)C(=O)N1S(=O)(=O)O [Aztreonam] | 0.0582 (active) |
| CN(C)CCC[C@@]1(c2ccc(F)cc2)OCc2cc(C#N)ccc21 [Escitalopram oxalate] | 1.03 |
| CC[C@H](c1ccc(O)cc1)[C@@H](CC)c1ccc(O)cc1 [Hexestrol] | 0.984 |
| CCCNC(C)C(=O)Nc1c(C)csc1C(=O)OC (centres undefined) [Articaine hydrochloride] | 1.01 |
| COc1ccccc1OCCNCC(O)COc1cccc2[nH]c3ccccc3c12 (centres undefined) [Carvedilol] | 0.963 |
| O=C1c2ccccc2S(=O)(=O)N1CCCCN1CCN(c2ncccn2)CC1 [Ipsapirone] | 0.979 |
| COc1cc2nc(N(C)CCCNC(=O)C3CCCO3)nc(N)c2cc1OC (centres undefined) [Alfuzosin hydrochloride] | 1.03 |
| Cc1cc2c(s1)Nc1ccccc1N=C2N1CCN(C)CC1 [Olanzapine] | 1.02 |

| SMILES | growth AUC normalised to DMSO control |
| --- | --- |
| COc1cc(NS(=O)(=O)c2ccc(N)cc2)nc(OC)n1 [Sulfadimethoxine] | 0.98 |
| CCN(CC)CCOC(=O)C1(C2CCCCC2)CCCCC1 [Dicyclomine hydrochloride] | 0.87 |
| CCC(Cc1c(I)cc(I)c(N)c1I)C(=O)O (centres undefined) [Iopanoic acid] | 0.971 |
| CC(=O)SCC(Cc1ccccc1)C(=O)NCC(=O)OCc1ccccc1 (centres undefined) [Racecadotril] | 0.986 |
| CC(=O)Nc1ccc(OCC(O)CNC(C)C)cc1 (centres undefined) [Practolol] | 1.01 |
| C[N+](C)(C)CCCCCC[N+](C)(C)C [Hexamethonium dibromide dihydrate] | 0.852 |
| CC[C@H](C)C(=O)O[C@H]1CCC=C2C=C[C@H](C)[C@H](CC[C@@H]3C[C@@H](O)CC(=O)O3)[C@H]21 [Mevastatin] | 0.978 |
| CC(C)(Sc1cc(C(C)(C)C)c(O)c(C(C)(C)C)c1)Sc1cc(C(C)(C)C)c(O)c(C(C)(C)C)c1 [Probucol] | 1.01 |
| CCOC(=O)NNc1nncc2ccccc12 [Todralazine hydrochloride] | 1.01 |
| CN1[C@@H]2CC[C@H]1C[C@@H](OC(c1ccccc1)c1ccccc1)C2 [Benztropine mesylate] | 1 |
| CCOC(=O)C1=C[C@]2(CC)CCCN3CCc4c(n1c1ccccc41)[C@@H]32 [Vinpocetine] | 0.845 |
| CC(C(=O)O)c1ccc2c(c1)Cc1cccnc1O2 (centres undefined) [Pranoprofen] | 0.985 |
| CCCc1nn(C)c2c(=O)[nH]c(-c3cc(S(=O)(=O)N4CCN(C)CC4)ccc3OCC)nc12 [Sildenafil] | 1.1 |
| O=C1Nc2ccc(Cl)cc2[C@@](C#CC2CC2)(C(F)(F)F)O1 [Efavirenz] | 0.991 |
| O=C1CCC(N2C(=O)c3ccccc3C2=O)C(=O)N1 (centres undefined) [Thalidomide] | 0.97 |
| COc1cccc2c1C(=O)c1c(O)c3c(c(O)c1C2=O)C[C@@](O)(C(C)=O)C[C@@H]3O[C@H]1C[C@H](N)[C@H](O)[C@H](C)O1 [Daunorubicin hydrochloride] | 0.997 |
| CCN(CC)CCOc1ccc(C(=C(Cl)c2ccccc2)c2ccccc2)cc1 [(Z,E) Clomiphene citrate] | 1.02 |
| CCCCNc1ccc(C(=O)OCCN(C)C)cc1 [Tetracaine hydrochloride] | 1.16 |
| CN(C)CCC(c1ccc(Br)cc1)c1ccccn1 (centres undefined) [Brompheniramine maleate] | 1.04 |
